From PubChem
TRHR enhancer: qHTS for Small Molecule Agonists and Allosteric Enhancers of Human TRH Receptor: Primary Screen for Enhancers; enhancement, % at 2 µM; Thyrotropin-releasing hormone receptor (Homo sapiens), P34981; TRHR cells, fluo-8 calcium fluorescence, EC20 TRH enhancement; AID 493056, 2011; hit rate 0.66% among 360,000; in the data active means enhancement above about 30%; further: 0% is about no effect
Target sequence (P34981 whole entry, looked up): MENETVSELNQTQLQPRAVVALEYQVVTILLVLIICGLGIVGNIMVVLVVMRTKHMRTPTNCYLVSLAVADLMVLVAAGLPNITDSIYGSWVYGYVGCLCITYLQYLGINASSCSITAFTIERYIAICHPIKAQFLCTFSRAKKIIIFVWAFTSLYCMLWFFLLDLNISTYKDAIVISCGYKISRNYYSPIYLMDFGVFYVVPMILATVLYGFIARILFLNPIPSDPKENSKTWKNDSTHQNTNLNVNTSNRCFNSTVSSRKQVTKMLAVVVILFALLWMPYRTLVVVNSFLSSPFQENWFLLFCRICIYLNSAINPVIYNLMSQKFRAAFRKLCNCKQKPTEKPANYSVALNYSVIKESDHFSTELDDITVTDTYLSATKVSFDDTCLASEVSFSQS
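TRHR-expressing cells loaded with fluo-8 calcium dye were read kinetically (ex 480/em 530) during compound addition, then stimulated with an EC20 of TRH (10 nM final). Enhancement of the Gq-mediated intracellular calcium response was scored.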
D1 ag: Allosteric Agonists of the Human D1 Dopamine Receptor: qHTS. HEK293 T-REx D1 cells, calcium flux, agonist mode. hit rate 1% among 360,000. D(1A) dopamine receptor (Homo sapiens), P21728. activation, % at 2 µM; further: 0% is about no effect
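Agonism was scored from calcium flux recorded over 180 s (1 read/s) after pintool compound addition, following a 10-cycle baseline. Cells were inducible force-coupled HEK293 TREx D1, plated overnight at 30 C and loaded with no-wash calcium dye.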
D1 potentiator: Potentiators of Human D1 Dopamine Receptor: qHTS; D(1A) dopamine receptor (Homo sapiens), P21728; HEK293 TREx D1 cells, calcium flux, dopamine EC20 potentiation; potentiation, % at 10 µM; hit rate 0.036% among 360,000; in the data active means potentiation above about 30%; further: 0% is about no effect
D1 antag: Antagonist of Human D 1 Dopamine Receptor: qHTS | activity change, negative = inhibition, % at 10 µM | HEK293 TREx D1 cells, calcium flux, dopamine EC80; hits give low values | D(1A) dopamine receptor (Homo sapiens), P21728 | hit rate 3.2% among 360,000; in the data active means activity change below about -30%; further: on the % scale 0 is the no-effect control and ±100 the full control effect
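Tetracycline-induced HEK293 Trex D1 cells, force-coupled to calcium, dye-loaded; compounds added and read 180 s, then EC80 dopamine added and calcium flux tracked kinetically another 180 s.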
TRHR ag: qHTS for Small Molecule Agonists and Allosteric Enhancers of Human TRH Receptor: Primary Screen for Agonists; Thyrotropin-releasing hormone receptor (Homo sapiens), P34981; TRHR cells, calcium flux fluo-8, FDSS agonist mode; activation, % at 2 µM; hit rate 0.18% among 360,000; AID 493084, 2011; further: 0% is about no effect
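In this calcium-flux screen, cells bearing human TRHR are dye-loaded with fluo-8, baselined for 10 cycles, then exposed to library compounds; positive kinetic calcium responses during the agonist phase mark hits, with TRH as control.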
* = called active by the depositor; . = no result given; ! = repeats disagree. Most compounds without a hit are left out; they make up all but 4.6% or so of the library. Unless noted, no stated cut-off is given here; in the data, active means activation above about 30%; inactive means the rest.

SMILES | TRHR enhancer | D1 ag | D1 potentiator | D1 antag | TRHR ag
COc1ccc(-c2cc3ccc(O)c(CN4CCCC(C)C4)c3oc2=O)cc1OC (stereo unspecified) | 4 | 2 | -3 | 15 | 32*
Cc1cc(C)n(CCCNC(=O)c2ccco2)n1 | -5 | 1 | -6 | -31* | 0
O=C(CCn1c(SCC(=O)NCc2ccco2)nc2ccccc2c1=O)NCCc1ccccc1 | 2 | 1 | -6 | -14 | -1
COc1ccccc1NC(=O)Cn1c2ccccc2c2nc3n(c(=O)c21)CCS3 | 7 | 2 | -4 | -44* | 0
O=C(CSc1ncnc2ccccc12)Nc1cccc(S(=O)(=O)N2CCCC2)c1 | -1 | 12 | -5 | -19 | 0
Cc1cc(C)c(S(=O)(=O)Nc2cccc(-n3cnnn3)c2)c(C)c1 | -4 | 6 | -1 | -16 | 0
COc1ccc(CNc2nc3ccccc3n2C(C)C)cc1 | -6 | 1 | -7 | 10 | 0
CCOc1c(Br)cc(CNC2CCCCCCC2)cc1OC | 4 | 13 | -8 | . | 1
Cc1csc(NC(=O)c2cc(-c3ccco3)nc3ccccc23)n1 | 6 | -1 | -6 | -31* | -2
CCOC(=O)c1c(NC(=O)CSc2nnc(Cc3ccccc3)o2)sc(C(C)=O)c1C | -2 | 1 | -10 | -36* | -1
O=C(CCNC(=O)N1CC(=O)Nc2ccccc21)NCc1ccc(F)cc1 | -4 | 2 | 3 | 1 | 0
Cc1nn(C)c(C(=O)NCc2ccc(Cl)cc2)c1Cl | -25 | 12 | -10 | -63* | 0
CSc1ncc(CN2CCCCC2C(=O)Nc2ccc(Oc3ccccc3)nc2)cn1 (stereo unspecified) | 5 | 0 | -6 | -31* | -1
Cc1c(C(=O)N(C)C)sc2c1c(=O)n(-c1ccc(Cl)c(Cl)c1)c(=O)n2CC(=O)C(C)(C)C | 3 | -1 | 0 | 14 | 0
CN(C)/C=C1\C=C2C(=O)c3ccccc3N2C1=O | 31* | 335* | 2 | -62* | 249*
COc1cc(/C=N/NC(=O)c2nnn(-c3nonc3N)c2C(C)C)ccc1O | 13 | 3 | -3 | 0 | 0
Cc1ccc(N2CCN(c3ccc(C)cc3)C(CC(=O)O)C2=O)cc1 (stereo unspecified) | -13 | 0 | -2 | -4 | 0
C/C=C(\C)CN1CCc2cc(OC)c(OC)cc2C1 | 32* | 9 | -4 | 14 | 0
COc1ccc(CN(CC(=O)NCCC(C)C)C(=O)CCC(=O)Nc2nccs2)cc1 | 5 | -3 | 5 | 0 | -1
O=C(C1CCCO1)N1CCN(S(=O)(=O)c2ccc(Cl)cc2)CC1 (stereo unspecified) | 0 | 3 | -9 | -47* | 0
CC[C@@H](C)CN1C(=O)N[C@@H](CCc2ccccc2)C(C(C)=O)=C1C | -2 | 1 | 0 | 15 | -1
COC(=O)c1ccc(NC2CC(=O)N(c3ccccc3C)C2=O)cc1 (stereo unspecified) | -1 | 5 | -6 | -33* | 0
O=C(CCc1ccccc1)N/N=C/c1cc(Br)ccc1O | -1 | 29 | -3 | -43* | 0
COc1ccc(CN(C)C(=O)c2ccc(OCC(=O)Nc3cccc(C(F)(F)F)c3)c(OC)c2)c(OC)c1 | 7 | 7 | -5 | -13 | -1
COc1ccc(-c2cc(C(=O)N3CCN(C(=O)c4ccco4)CC3)[nH]n2)cc1 | 0 | -1 | 8 | 17 | 0
SMILES | TRHR enhancer | D1 ag | D1 potentiator | D1 antag | TRHR ag
O=C(Nc1ccc(Cl)cn1)c1cccc(S(=O)(=O)N2CCCCC2)c1 | 11 | 31* | . | 7 | -2
COc1ccc2nc(N(Cc3cccnc3)C(=O)Cc3ccccc3)sc2c1 | 3 | 18 | -1 | . | -1
COc1cc(NC(=O)Nc2ccccc2OC)c(OC)cc1NC(=O)CN1CCCCC1 | 4 | 1 | -12 | -32* | -1
COc1ccc(NS(=O)(=O)c2ccc(N3CCCCS3(=O)=O)cc2)cc1Cl | 0 | 20 | 0 | -30* | 1
Cc1ccc(-n2c(SCc3ccccc3C)nc3[nH]ncc3c2=O)cc1C | -24 | 1 | -8 | -78* | 0
CCOc1ccccc1C(=O)NCC(=O)NNC(=O)c1cccc(S(=O)(=O)Nc2ccc(OC)cc2)c1 | 2 | 1 | -5 | -20 | 0
